Paper PMC4336329 (PLoS ONE, 2015)
Out of some 310,000 compounds screened, about 2,200 (0.71%) showed an effect of 50% or more. Effects have a minus sign here. Only a selection was taken, and strong results are over-represented in it overall.

target: human ether-à-go-go-related gene (hERG) potassium channel (human, UniProt Q12809); assay: primary screen, population patch clamp on CHO cells stably expressing hERG; higher = less effect of the substance
Description: Briefly, Chinese hamster ovary (CHO) cells stably expressing the hERG channel were dislodged from tissue culture flasks and dispensed into PPC plates. […] During the recording, background leak currents were estimated by a 100 ms step to -80 mV from an initial holding potential of -70 mV and subtracted from the subsequent current measurement. The campaign was conducted in two phases using slight differences in recording protocol. In the first phase, the initial voltage pulse used a 100 ms step to -30 mV from a holding potential of -70 mV, a 2 s conditioning step to +25 mV, and a 2 s test step to -30 mV. During the second phase of the screen, the potential during the conditioning step was raised to +45 mV. In both phases of the campaign, a secondary voltage pulse was applied using the same parameters as the second phase initial pulse. The initial and secondary pulses were applied in the absence of compound, and upon application of 1 μM and 10 μM test concentrations. Small molecule effects on hERG current density were quantified by […].

Chain of human ether-à-go-go-related gene (hERG) potassium channel (Q12809 whole entry, looked up): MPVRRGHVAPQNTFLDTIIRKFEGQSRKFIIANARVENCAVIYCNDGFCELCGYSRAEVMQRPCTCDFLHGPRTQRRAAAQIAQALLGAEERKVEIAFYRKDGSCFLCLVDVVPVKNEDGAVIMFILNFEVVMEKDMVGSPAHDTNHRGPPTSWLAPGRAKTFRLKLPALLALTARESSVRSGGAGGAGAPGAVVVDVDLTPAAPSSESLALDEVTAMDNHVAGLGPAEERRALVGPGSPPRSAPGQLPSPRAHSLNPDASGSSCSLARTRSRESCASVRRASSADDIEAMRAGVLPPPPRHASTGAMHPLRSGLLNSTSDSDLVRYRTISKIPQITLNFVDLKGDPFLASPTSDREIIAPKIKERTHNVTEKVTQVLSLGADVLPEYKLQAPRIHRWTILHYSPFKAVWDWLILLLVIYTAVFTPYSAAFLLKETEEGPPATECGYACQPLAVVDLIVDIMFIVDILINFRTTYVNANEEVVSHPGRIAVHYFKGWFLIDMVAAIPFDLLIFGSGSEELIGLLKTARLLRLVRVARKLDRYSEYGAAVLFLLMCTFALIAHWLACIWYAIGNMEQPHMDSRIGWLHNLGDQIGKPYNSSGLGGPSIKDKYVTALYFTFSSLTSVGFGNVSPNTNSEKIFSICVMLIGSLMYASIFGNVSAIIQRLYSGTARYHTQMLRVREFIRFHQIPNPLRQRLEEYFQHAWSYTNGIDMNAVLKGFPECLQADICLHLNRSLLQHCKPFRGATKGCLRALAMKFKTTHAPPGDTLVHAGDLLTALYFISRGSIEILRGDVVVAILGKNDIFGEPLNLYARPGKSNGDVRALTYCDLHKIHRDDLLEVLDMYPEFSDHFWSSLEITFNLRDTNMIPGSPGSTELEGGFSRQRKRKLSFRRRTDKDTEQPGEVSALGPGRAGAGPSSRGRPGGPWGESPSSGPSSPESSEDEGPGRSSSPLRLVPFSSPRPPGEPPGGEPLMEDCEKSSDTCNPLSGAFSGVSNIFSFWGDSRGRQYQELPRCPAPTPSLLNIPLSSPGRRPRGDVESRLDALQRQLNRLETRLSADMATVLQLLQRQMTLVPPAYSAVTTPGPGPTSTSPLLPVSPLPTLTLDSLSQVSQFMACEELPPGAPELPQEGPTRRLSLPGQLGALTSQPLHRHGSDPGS

Row | Compound | hERG current change (%, negative = inhibition) at 1uM [%]
1 | COc1ccc(OC)c(CN2CCN(CC(=O)Nc3ccccc3C(=O)NC3CC3)CC2)c1 | -87.6
2 | O=C(CN1CCN(c2ccc([N+](=O)[O-])cc2)CC1)Nc1ccccn1 | -75.8
3 | CC(=O)c1ccc(S(=O)(=O)N2CCN(CC(=O)Nc3ccccc3C(=O)NC3CC3)CC2)cc1 | -43.4
4 | N#Cc1ccc(S(=O)(=O)N2CCN(CC(=O)Nc3ccccc3C(=O)NC3CC3)CC2)cc1 | -67.3
5 | COc1ccc(C(=O)NC2CCCCCC2)cc1OC1CCN(C(C)=O)CC1 | 7.33
6 | CC(=O)c1cccc(CN2CCCCC2C(=O)Nc2ccc(Oc3ccccc3)nc2)c1 (stereo not shown) | 0.714
7 | Cc1ccc(Cn2c(=N)c(C(=O)NC3CCCC3)cc3c(=O)n4ccccc4nc32)cc1 | -73.4
8 | O=C(CN1CCN(Cc2ccccc2)CC1)N/N=C/C=C/c1ccccc1[N+](=O)[O-] | -32.1
9 | COc1cccc(C2=CC(c3cc(OC)ccc3OC)n3nnnc3N2)c1 (stereo not shown) | 15.2
10 | N#CC(C#N)=Cc1ccc(N2CCCC2)cc1 | 5.75
11 | COC(=O)c1ccc(NC(=S)Nc2ccc(O)cc2)cc1 | 5.34
12 | Cn1c2ccccc2n2c(=O)c(=O)n(CC(=O)N3CCCc4ccccc43)nc12 | -1.27
13 | CN1CCN(CCc2nc3cc(NC(=O)COc4ccc(Cl)cc4)ccc3n2C)CC1 | -7.52
14 | CCS(=O)(=O)NC(C)c1nnc2n1-c1ccc(Br)cc1C(c1ccccc1Cl)=NC2 (stereo not shown) | -4.22
15 | O=S(=O)(c1ccc2nc(-c3ccccc3)[nH]c2c1)N1CCN(c2ccc(Cl)cc2)CC1 | 5.61
16 | CC(C)Oc1ccc(N2CC(C(=O)Nc3ccc4c(c3)OCO4)CC2=O)cc1 (stereo not shown) | 5.88
17 | Cc1sc(NC(=O)c2ccccc2F)c(CN2CCCCC2)c1C | 9.65
18 | CC1C(=O)CC(c2ccccc2)NC1c1ccccc1 (stereo not shown) | 3.38
19 | Cc1ccccc1N1CCN(S(=O)(=O)c2ccccc2)CC1 | 5.62
20 | CCCCN1C2CCCC1CC(NC(=O)c1cccc(Cl)c1)C2 (stereo not shown) | -63
21 | Cc1ccc(-n2ncc3c2CCCC3NC(=O)c2cnccn2)cc1C (stereo not shown) | 10.3
22 | CCC(=O)Nc1ccc(S(=O)(=O)Nc2cccc(C)c2)cc1OC | 6.57

Row | Compound | hERG current change (%, negative = inhibition) at 1uM [%]
23 | CN1CCN(C(=O)c2ccc(Oc3ccc([N+](=O)[O-])cc3)cc2)CC1 | -11.7
24 | CN(C)C(=S)NC(=NCc1ccc([N+](=O)[O-])cc1)c1ccccc1 | -60.3
25 | OC(COc1ccc(F)cc1Cl)CN1CCc2ccccc2C1 (stereo not shown) | -10.6
26 | CCOC(=O)C1CCN(C(=O)c2sccc2Cl)CC1 | 12.5
27 | CCN1CCN(CCc2nc3cc(NC(=O)COc4ccc(Cl)cc4)ccc3n2C)CC1 | -26.8
28 | Cc1ccccc1OCCN1CCC(Cc2ccccc2)CC1.O=C(O)C(=O)O | -10
29 | NC(=O)C1(N2CCCCC2)CCN(CC(=O)Nc2ccccc2-c2ccccc2)CC1 | 15.5
30 | O=C(/C=C/c1cccc(Br)c1)NC1CCN(Cc2ccccc2)CC1 | -27.7
31 | CCOC(=O)C1(CCOc2ccccc2)CCN(Cc2ccc(OC)c(O)c2)CC1 | -88.3
32 | COc1cc(C(=O)N/N=C/c2ccc(OC)c(CN3CCN(c4ccc(F)cc4)CC3)c2)ccc1O | -52.4
33 | O=C(c1cc(F)c(F)cc1Cl)N1CCN(c2ccc([N+](=O)[O-])c3ncccc23)CC1 | -53.6
34 | CC(C)(C)OC(=O)NCCCCCc1nnc(SCc2ccc(F)cc2)o1 | 3.71
35 | COc1cc(Cl)c(C)cc1NC(=O)COc1ccccc1[N+](=O)[O-] | -2.79
36 | O=C(NC1CC2CCCC(C1)N2Cc1ccc(F)cc1)c1ccc(F)cc1 (stereo not shown) | -38.3
37 | COC(=O)c1ccccc1NC(=S)NC(=O)c1ccc2c(c1)OCO2 | 20.6
38 | Cc1c(CCOC(=O)CC23CC4CC(CC(C4)C2)C3)sc[n+]1CC(=O)c1ccc(Br)cc1.[Br-] | -63.5
39 | COc1ccc(NC(=O)c2ccc(NC(=O)c3cccs3)cc2)cc1 | 0.302
40 | O=c1[nH]c2ccccc2n1C1CCN(CCCC(c2ccc(F)cc2)c2ccc(F)cc2)CC1 | -76.5
41 | CN1CC(C(=O)c2ccc(Cl)cc2)C(c2ccccc2)C1 (stereo not shown) | 6.78
42 | COc1ccccc1N1C(=O)[C@@H]2[C@H](C1=O)[C@H](C(=O)c1ccc(OC(C)=O)cc1)N1N=CC=C[C@@H]21 | 15.9
43 | CC(C(O)c1ccc(O)cc1)N1CCC(Cc2ccccc2)CC1.O=C(O)C(O)C(O)C(=O)O (stereo not shown) | -33.4
44 | CC(=O)c1ccc(-c2ccc(C(=O)NC3CCCCCC3)o2)cc1 | 29.5

Row | Compound | hERG current change (%, negative = inhibition) at 1uM [%]
45 | O=C(c1ccc(Cl)cc1)c1cc([N+](=O)[O-])ccc1N1CCOCC1 | 10.3
46 | CC(C)CCN1CCN(CC#Cc2ccccc2)CC1CCO (stereo not shown) | 4.3
47 | Cc1cccc(NC(=O)CN2CCN(C(=O)C3CCC3)CC2)c1C | -7.56
48 | O=C(COc1ccc2ccc(=O)oc2c1)NCCc1c[nH]c2ccc(F)cc12 | 12.5
49 | CC(C)(C)NC(=O)CSc1nccn1Cc1ccccc1 | 5.85
50 | CCCc1[nH]n(-c2ccc([N+](=O)[O-])cc2)c(=O)c1C=NCCN1CCNCC1 | -9.24
51 | O=C(c1cc([N+](=O)[O-])ccc1N1CCCCC1)N1CCCCC1 | -6.51
52 | CC(C)c1ccc(CN2CCC(Oc3ccc(C(=O)N4CCCC4)cc3)CC2)cc1 | -33.7
53 | c1ccc2c(N3CCCCC3)nc(N3CCCCC3)nc2c1 | -3.29
54 | Cc1cc(C)cc(NC(=S)NC2CC3CCCC(C2)N3CC(C)C)c1 (stereo not shown) | 11.3
55 | C=CCn1c(SCC(=O)N2CCCCC2)nc(O)cc1=O | 4.63
56 | COc1ccc(NC(C)=O)cc1S(=O)(=O)N1CCN(C/C=C/c2ccccc2)CC1 | -48.1
57 | CCn1ccnc1CN1CCC(n2nccc2NC(=O)c2ccccc2OC)CC1 | -64.9
58 | O=C(NCCO)/C(=C\c1ccc([N+](=O)[O-])o1)NC(=O)c1ccccc1 | 4.89
59 | CC(C)CNc1c2c(nc3ccccc13)CCC2.Cl | -33.5
60 | COCCn1c(SCC(=O)N2CCC(C)CC2)nc2ccccc2c1=O | -57.9
61 | Cc1ccc2[nH]c(=O)c(CN(Cc3nnnn3Cc3ccccc3)C3CCCC3)cc2c1 | 11.9
62 | CCN(CC)CCN1C(=O)Cn2c(C)c(C)c3cccc1c32.Cl | -12.2
63 | CCOC(=O)c1oc2ccccc2c1CN1CCCCC1.Cl | -9.66
64 | COc1ccc(/C=C(/NC(=O)c2ccccc2)C(=O)N2CCCCC2)cc1 | 6.93
